The values below come from the supplement of paper PMC10849652.

Targets with a hit are over-represented here; the source holds about 7,900 in all. About 0.6% of all pairs of compound and target were hits.

Chain of UniProt Q9NUY8 (Q9NUY8 whole entry, looked up): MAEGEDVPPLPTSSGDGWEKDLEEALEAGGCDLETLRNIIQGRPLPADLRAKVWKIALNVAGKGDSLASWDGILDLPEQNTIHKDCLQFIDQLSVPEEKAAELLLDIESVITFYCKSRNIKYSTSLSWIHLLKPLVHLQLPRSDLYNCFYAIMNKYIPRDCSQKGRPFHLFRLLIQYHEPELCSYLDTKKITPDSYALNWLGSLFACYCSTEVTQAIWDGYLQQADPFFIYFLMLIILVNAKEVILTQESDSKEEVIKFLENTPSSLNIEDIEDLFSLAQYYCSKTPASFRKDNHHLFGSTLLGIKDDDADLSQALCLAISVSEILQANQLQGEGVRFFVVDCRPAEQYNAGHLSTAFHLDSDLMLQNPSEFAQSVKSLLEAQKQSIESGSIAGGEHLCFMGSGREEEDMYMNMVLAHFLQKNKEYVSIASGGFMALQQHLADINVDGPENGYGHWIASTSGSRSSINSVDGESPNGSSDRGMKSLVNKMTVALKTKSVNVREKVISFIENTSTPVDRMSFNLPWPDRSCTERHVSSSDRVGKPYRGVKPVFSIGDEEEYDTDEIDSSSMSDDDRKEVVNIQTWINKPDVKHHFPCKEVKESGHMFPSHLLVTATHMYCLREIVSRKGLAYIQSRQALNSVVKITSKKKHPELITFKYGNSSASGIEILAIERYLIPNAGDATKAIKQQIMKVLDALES
Chain of UniProt P31641 (P31641 whole entry, looked up): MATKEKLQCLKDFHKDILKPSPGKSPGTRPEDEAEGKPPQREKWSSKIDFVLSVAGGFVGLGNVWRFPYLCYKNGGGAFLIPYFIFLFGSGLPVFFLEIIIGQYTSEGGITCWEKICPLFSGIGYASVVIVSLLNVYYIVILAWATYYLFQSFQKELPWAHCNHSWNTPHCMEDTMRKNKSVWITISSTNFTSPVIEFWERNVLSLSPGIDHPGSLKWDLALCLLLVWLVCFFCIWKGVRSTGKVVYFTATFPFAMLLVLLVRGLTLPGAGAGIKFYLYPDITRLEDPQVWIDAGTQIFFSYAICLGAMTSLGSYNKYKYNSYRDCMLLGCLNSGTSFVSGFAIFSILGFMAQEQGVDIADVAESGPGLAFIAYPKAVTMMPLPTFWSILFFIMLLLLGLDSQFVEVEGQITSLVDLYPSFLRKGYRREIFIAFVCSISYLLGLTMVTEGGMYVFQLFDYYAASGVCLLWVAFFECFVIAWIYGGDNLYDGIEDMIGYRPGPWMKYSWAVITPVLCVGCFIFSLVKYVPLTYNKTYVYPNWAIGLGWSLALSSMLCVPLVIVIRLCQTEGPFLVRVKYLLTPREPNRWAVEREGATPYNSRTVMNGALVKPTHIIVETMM
Chain of UniProt P42226 (P42226 whole entry, looked up): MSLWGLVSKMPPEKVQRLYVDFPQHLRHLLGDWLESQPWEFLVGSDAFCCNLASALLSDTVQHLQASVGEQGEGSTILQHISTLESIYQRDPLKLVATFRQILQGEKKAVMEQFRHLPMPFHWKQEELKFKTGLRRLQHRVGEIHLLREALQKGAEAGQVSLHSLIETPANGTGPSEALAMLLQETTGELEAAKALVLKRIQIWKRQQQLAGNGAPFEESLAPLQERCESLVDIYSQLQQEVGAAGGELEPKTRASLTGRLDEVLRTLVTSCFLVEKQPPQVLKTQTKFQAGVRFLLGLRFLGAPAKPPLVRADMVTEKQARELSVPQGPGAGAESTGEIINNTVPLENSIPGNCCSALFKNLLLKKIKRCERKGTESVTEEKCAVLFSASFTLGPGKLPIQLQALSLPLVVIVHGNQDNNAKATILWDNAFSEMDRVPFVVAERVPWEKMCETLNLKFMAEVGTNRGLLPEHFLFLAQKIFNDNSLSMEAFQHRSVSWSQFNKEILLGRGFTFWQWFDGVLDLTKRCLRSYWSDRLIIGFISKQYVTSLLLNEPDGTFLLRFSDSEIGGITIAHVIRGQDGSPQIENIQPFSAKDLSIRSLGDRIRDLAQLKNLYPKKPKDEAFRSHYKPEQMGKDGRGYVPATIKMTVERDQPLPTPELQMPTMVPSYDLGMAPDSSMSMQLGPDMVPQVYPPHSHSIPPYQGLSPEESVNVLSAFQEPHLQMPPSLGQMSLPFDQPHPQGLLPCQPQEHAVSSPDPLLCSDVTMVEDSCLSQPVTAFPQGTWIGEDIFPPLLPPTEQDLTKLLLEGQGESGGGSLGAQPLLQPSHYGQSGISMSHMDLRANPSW
Chain of UniProt Q9Y5B9 (Q9Y5B9 whole entry, looked up): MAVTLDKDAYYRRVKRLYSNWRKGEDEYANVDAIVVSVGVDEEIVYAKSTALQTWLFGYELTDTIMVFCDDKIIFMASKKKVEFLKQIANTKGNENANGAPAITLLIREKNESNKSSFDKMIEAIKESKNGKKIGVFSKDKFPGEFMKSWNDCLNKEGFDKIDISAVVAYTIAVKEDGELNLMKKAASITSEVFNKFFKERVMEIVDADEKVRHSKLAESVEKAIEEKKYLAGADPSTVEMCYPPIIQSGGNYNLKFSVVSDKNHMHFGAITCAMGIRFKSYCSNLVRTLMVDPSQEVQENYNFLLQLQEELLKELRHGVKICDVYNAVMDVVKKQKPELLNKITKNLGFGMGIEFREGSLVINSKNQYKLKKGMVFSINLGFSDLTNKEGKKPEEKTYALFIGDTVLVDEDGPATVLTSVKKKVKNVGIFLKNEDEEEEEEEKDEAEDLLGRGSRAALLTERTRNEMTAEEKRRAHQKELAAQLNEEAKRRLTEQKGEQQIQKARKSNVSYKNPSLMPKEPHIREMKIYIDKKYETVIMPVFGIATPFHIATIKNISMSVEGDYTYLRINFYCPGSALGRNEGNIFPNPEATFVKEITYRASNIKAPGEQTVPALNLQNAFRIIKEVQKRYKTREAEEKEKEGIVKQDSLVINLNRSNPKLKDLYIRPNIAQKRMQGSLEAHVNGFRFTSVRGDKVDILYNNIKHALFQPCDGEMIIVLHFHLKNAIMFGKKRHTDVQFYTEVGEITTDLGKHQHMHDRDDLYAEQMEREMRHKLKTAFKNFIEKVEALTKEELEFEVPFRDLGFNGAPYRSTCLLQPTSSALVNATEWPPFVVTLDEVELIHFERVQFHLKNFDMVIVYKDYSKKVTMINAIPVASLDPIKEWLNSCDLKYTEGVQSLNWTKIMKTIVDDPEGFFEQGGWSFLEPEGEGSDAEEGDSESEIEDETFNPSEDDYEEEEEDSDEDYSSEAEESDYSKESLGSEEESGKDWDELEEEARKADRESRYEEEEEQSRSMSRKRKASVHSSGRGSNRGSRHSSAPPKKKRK
Chain of UniProt Q15796 (Q15796 whole entry, looked up): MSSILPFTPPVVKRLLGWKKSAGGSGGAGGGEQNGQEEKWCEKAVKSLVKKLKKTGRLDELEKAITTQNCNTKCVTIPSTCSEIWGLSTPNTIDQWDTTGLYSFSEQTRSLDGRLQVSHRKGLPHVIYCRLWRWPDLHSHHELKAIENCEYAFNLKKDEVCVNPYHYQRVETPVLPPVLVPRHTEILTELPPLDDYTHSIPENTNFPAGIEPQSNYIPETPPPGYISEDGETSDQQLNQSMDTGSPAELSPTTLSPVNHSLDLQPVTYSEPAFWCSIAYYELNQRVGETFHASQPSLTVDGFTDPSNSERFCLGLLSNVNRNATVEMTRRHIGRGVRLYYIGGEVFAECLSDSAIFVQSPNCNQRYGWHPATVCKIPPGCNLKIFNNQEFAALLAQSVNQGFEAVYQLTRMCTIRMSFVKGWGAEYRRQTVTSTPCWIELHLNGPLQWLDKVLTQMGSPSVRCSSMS
Chain of UniProt Q7L7X3 (Q7L7X3 whole entry, looked up): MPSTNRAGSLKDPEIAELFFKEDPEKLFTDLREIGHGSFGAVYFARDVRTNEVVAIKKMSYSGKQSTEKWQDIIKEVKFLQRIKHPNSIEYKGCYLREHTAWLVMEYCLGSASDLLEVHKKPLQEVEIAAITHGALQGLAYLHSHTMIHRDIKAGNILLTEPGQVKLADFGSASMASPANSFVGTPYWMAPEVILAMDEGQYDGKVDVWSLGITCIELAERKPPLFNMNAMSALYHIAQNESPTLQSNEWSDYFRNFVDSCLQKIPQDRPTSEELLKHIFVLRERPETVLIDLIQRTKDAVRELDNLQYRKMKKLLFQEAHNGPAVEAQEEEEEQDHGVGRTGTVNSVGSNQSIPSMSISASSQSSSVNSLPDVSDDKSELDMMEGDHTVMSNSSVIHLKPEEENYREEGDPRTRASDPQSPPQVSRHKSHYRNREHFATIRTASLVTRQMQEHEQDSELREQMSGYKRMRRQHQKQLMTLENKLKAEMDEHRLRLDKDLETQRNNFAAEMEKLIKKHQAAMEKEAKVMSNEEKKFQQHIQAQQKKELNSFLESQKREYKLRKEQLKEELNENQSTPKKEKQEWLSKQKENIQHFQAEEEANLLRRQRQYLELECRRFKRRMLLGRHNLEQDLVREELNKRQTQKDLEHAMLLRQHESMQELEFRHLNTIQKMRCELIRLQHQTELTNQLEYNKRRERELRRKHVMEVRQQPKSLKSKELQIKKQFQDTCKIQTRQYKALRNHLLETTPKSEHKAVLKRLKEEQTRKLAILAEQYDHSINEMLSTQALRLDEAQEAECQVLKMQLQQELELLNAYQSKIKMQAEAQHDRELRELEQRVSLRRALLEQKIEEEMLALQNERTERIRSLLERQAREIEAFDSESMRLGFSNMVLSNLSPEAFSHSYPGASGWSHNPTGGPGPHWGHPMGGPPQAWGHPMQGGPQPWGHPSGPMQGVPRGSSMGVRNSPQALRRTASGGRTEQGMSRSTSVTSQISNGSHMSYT
Chain of UniProt P84103 (P84103 whole entry, looked up): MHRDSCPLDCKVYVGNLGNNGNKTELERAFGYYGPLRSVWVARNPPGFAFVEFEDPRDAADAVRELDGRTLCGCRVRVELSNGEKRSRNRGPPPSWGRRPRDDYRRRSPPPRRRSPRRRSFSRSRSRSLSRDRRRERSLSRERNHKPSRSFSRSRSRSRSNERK
Chain of UniProt Q8WVK2 (Q8WVK2 whole entry, looked up): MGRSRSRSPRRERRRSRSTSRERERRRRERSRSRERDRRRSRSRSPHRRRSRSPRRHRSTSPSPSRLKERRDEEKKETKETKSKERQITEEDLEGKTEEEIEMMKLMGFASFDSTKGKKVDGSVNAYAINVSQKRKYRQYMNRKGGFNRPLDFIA

Compound in this assay: Cc1ccc(C(=O)N(CCCN)[C@@H](c2nc3cc(Cl)ccc3c(=O)n2Cc2ccccc2)C(C)C)cc1 [ispinesib]
Description: log2 fold change, soluble protein after heating vs DMSO (PISA); higher = thermal stabilisation; K562 cells, 10 uM, 30 min; active = over 0.2 and 3.5 SD of the protein, either way, in both replicates (recomputed). A digest of the protocol: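 K562 cells at 2×10^6 cells/mL were treated with 10 μM compound for 30 min. Aliquots were heated for 3 min across 48°C-58°C, pooled, and extracted in PBS with 0.5% NP-40 at 4°C; soluble protein was the supernatant after 21,000xg for 90 min. Soluble protein was quantified by TMTpro 16plex LC-MS/MS with channel sums equalised, and reported as log2 fold change in thermal stability against DMSO controls, with values from duplicates.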
Consider SNRNP27 (UniProt Q8WVK2), for which the log2 fold change is -0.119 (inactive).

Take SRP68 (UniProt Q9UHB9): the log2 fold change was -0.209 (inactive).

Turning to SP3 (UniProt Q02447), the log2 fold change is -0.046 (inactive).

Take TLK2 isoform 2 (UniProt Q86UE8): the log2 fold change is 0.019 (inactive).

As to STAT6 (UniProt P42226), the log2 fold change is -0.033 (inactive).

As to SLC38A9 (UniProt Q8NBW4), the log2 fold change is -0.474 (active).

With STAM2 (UniProt O75886), the log2 fold change is -0.049 (inactive).

Turning to SLC30A7 (UniProt Q8NEW0), the log2 fold change is -0.016 (inactive).

Regarding STARD7 (UniProt Q9NQZ5), the log2 fold change is -0.01 (inactive).

As to SUMO1 (UniProt P63165), the log2 fold change is 0.039 (inactive).

STAT5A (UniProt P42229): the log2 fold change was 0.275 (inactive).

On to SRPRA (UniProt P08240), for which the log2 fold change was 0.045 (inactive).

Take TBC1D15 isoform 3 (UniProt Q8TC07): the log2 fold change is -0.154 (inactive).

Regarding TFRC (UniProt P02786), the log2 fold change is -0.059 (inactive).

For SRSF7 (UniProt Q16629), the log2 fold change was -0.089 (inactive).

TAMM41 isoform 3 (UniProt Q96BW9): the log2 fold change was -0.249 (active).

Regarding STK38 (UniProt Q15208), the log2 fold change was 0.026 (inactive).

As for SLC6A6 (UniProt P31641), the log2 fold change was -0.028 (inactive).

For TBC1D23 (UniProt Q9NUY8), the log2 fold change is -0.48 (active).

With SMAD9 (UniProt O15198), the log2 fold change is -0.169 (inactive).

On to SRSF3 (UniProt P84103), for which the log2 fold change was -0.095 (inactive).

Turning to TBCD (UniProt Q9BTW9), the log2 fold change was -0.032 (inactive).

TECR (UniProt Q9NZ01): the log2 fold change is -0.501 (active).

In the case of STK39 (UniProt Q9UEW8), the log2 fold change is -0.038 (inactive).

As for TAF9 (UniProt Q16594), the log2 fold change was -0.007 (inactive).

In the case of SUPT16H (UniProt Q9Y5B9), the log2 fold change was 0.028 (inactive).

As for SRFBP1 (UniProt Q8NEF9), the log2 fold change was -0.055 (inactive).

For SLC9A6 isoform 2 (UniProt Q92581), the log2 fold change is -0.331 (active).

As for SNX11 (UniProt Q9Y5W9), the log2 fold change is -0.536 (active).

SREK1 isoform 2 (UniProt Q8WXA9): the log2 fold change is 0.059 (inactive).

Regarding SMAD2 (UniProt Q15796), the log2 fold change was -0.019 (inactive).

Take TBC1D5 isoform 2 (UniProt Q92609): the log2 fold change was -0.268 (inactive).

In the case of SLC25A36 (UniProt Q96CQ1), the log2 fold change is -0.021 (inactive).

Take SLC7A6 (UniProt Q92536): the log2 fold change was 0.17 (inactive).

With SUGP1 (UniProt Q8IWZ8), the log2 fold change was 0.019 (inactive).

As to TAOK1 (UniProt Q7L7X3), the log2 fold change was -0.001 (inactive).

On to STXBP5 (UniProt Q5T5C0), for which the log2 fold change is -0.058 (inactive).

For SURF1 (UniProt Q15526), the log2 fold change was -0.181 (inactive).
